Source: PubChem BioAssay (Tox21)
The source made the active and inactive calls. Entries that show only a call come without a potency. The call rests on the fitted dose curve; in most records, active means well fitted activation curve with a large enough effect in the repeat runs; inconclusive means weak or mixed curves; inactive means flat fitted curve, though single readings scatter.

Target: KiSS-1 receptor (Homo sapiens) (UniProt Q969F8)
Test: Human kisspeptin (KISS1R) small molecule agonists, calcium flux assay in KISS1R-HEK293 cells (AID 1920064)
Details: KISS1R-HEK293, calcium flux fluorescence, agonist; series mostly up to 76.8 µM
Text: National Center for Advancing Translational Sciences [NCATS]
Division of Preclinical Innovation [DPI]
U.S. Environmental Protection Agency [EPA]
National Institutes of Environmental Health Sciences [NIEHS]
National Toxicology Program [NTP]
U.S. Food and Drug Administration [FDA]
Kisspeptin and its receptor KISS1R play key roles in mammalian reproduction due to their involvement in the onset of puberty and control of the hypothalamic-pituitary-gonadal axis such as regulates GnRH release from the hypothalamus. The kisspeptin/KISS1R system also plays a direct role in peripheral organs (including the ovary, testis, uterus, and placenta) and is implicated in reproductive diseases such as miscarriage and polycystic ovary syndrome (PCOS). Abnormal KISS1R activity is associated with abnormal puberty, infertility, endometriosis, and hormone-dependent tumors. The KISS1 receptor (KISS1R, also called GPR54), a G-protein-coupled receptor (GPCR), acts (through phospholipase C) to increase intracellular inositol trisphosphate and then release intracellular calcium stores. Cell-based KISS1R-HEK293 assay is using HEK293 cells that have been genetically engineered to express the human KISS1R, which activity can be measured by calcium signaling. A compound/drug can activate (agonist) KISS1R that can be monitored by levels of intracellular calcium.
KISS1R-HEK293 cells developed by Codex Corp contain human KISS1R gene, which was stably integrated into HEK 293 cells. The compound activation can be detected by fluorescence intensity via calcium flux assay. This cell line has been used to screen the Tox21 10K compound library to identify agonists of KISS1R.
KISS1R-Hek293 cells were dispensed at 1500 cells/4uL/well in 1536-well black wall/clear bottom plates using a multidrop dispenser. After the assay plates were incubated at a 37 C/5% CO2 incubator for 18 hours, 4 microL of Calcium Dye Solution was added to each well. The plates were incubated at 37 C for 1 hour. And then 23 nL of compounds dissolved in DMSO, positive controls, or DMSO only was transferred to the assay plate by a pin tool station. The fluorescence intensity in the plates was measured using FDSS 7000EX kinetic plate reader with a filter set of Ex/Em=480/540 for 3 min at 1 sec intervals. Each test compound was measured at 15 concentrations and in triplicates.

Chain of KiSS-1 receptor (Homo sapiens) (Q969F8 whole entry, looked up): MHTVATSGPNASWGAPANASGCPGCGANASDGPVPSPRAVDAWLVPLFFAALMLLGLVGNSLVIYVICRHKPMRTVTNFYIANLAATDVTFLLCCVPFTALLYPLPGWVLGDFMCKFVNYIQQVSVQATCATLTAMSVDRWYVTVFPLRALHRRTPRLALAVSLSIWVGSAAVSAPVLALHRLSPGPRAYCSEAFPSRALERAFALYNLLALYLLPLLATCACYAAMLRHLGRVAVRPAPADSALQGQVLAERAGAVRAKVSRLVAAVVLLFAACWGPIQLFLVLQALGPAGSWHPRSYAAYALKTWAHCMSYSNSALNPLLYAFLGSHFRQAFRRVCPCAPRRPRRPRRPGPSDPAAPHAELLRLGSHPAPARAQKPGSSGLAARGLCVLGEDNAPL

Question: With `Nc1cccnc1` as the compound, how does the Potency read?
Answer: Its Potency is “inactive”.

Question: `CCOCN(C(=O)CCl)c1c(C)cccc1CC` was tested. Which Potency did it give?
Answer: The Potency was “inactive”.

Question: How did the Potency turn out when `CC(C)OC(=O)Cc1ccccc1` was run?
Answer: Its Potency is “inactive”.

Question: With `Clc1ccccc1Cl` as the compound, how does the Potency read?
Answer: The Potency was “inactive”.

Question: For `CCCSC(=O)Cl`, which Potency is on record?
Answer: Its Potency is “inactive”.

Question: How did the Potency turn out when `Nc1ccccc1` was run?
Answer: The Potency was “inactive”.

Question: For `CCCCOC(=O)c1ccccc1C(=O)O`, which Potency is on record?
Answer: The Potency was “inactive”.

Question: `CS(=O)(=O)Cl` was tested. Which Potency did it give?
Answer: The Potency was “inactive”.

Question: Which Potency does the source give for `CC(=O)C1CCOC1=O` (stereo not given) here?
Answer: Its Potency is “inactive”.

Question: How did the Potency turn out when `CC(=O)[O][Hg][c]1ccccc1` was run?
Answer: The Potency was “inactive”.

Question: For `CC(C)(N)Cc1ccccc1Cl`, which Potency is on record?
Answer: The Potency was “inactive”.

Question: With `COc1c(C(C)(C)C)cc([N+](=O)[O-])c(C)c1[N+](=O)[O-]` as the compound, how does the Potency read?
Answer: The Potency was “inactive”.

Question: `CCC/C=N/O` was tested. Which Potency did it give?
Answer: Its Potency is “inactive”.

Question: For `CC(=O)CCC(C)=O`, which Potency is on record?
Answer: The Potency was “inactive”.

Question: With `CC[N+](=O)[O-]` as the compound, how does the Potency read?
Answer: Its Potency is “inactive”.

Question: With `CCCCCCCCC(=O)NCc1ccc(O)c(OC)c1` as the compound, how does the Potency read?
Answer: The Potency was “inactive”.

Question: Which Potency does the source give for `CC(C)C(C)(N)C#N` (stereo not given) here?
Answer: The Potency was “inactive”.

Question: Which Potency does the source give for `C=C(C)[C@@H]1CC=C(C=O)CC1` here?
Answer: Its Potency is “inactive”.

Question: For `O=[N+]([O-])/C=C/c1ccccc1`, which Potency is on record?
Answer: The Potency was “inactive”.

Question: How did the Potency turn out when `CCCCOCCOC(C)=O` was run?
Answer: The Potency was “inactive”.

Question: With `COC(C)(C)CCCC(C)C/C=C/C(C)=C/C(=O)OC(C)C` (stereo not given) as the compound, how does the Potency read?
Answer: Its Potency is “inactive”.

Question: How did the Potency turn out when `O=S(=O)(O)OOS(=O)(=O)O` was run?
Answer: Its Potency is “inactive”.

Question: Which Potency does the source give for `O=C(O)c1cc(Oc2ccc(C(F)(F)F)cc2Cl)ccc1[N+](=O)[O-]` here?
Answer: Its Potency is “inactive”.

Question: With `CCCCON=O` as the compound, how does the Potency read?
Answer: Its Potency is “inactive”.

Question: `CCCCNC(=O)n1c(NC(=O)OC)nc2ccccc21` was tested. Which Potency did it give?
Answer: The Potency was “inactive”.

Question: For `C#CCOS(=O)OC1CCCCC1Oc1ccc(C(C)(C)C)cc1` (stereo not given), which Potency is on record?
Answer: Its Potency is “inactive”.

Question: `CC(C)OS(C)(=O)=O` was tested. Which Potency did it give?
Answer: Its Potency is “inactive”.

Question: How did the Potency turn out when `FC(F)(F)c1ccc(Cl)cc1` was run?
Answer: The Potency was “inactive”.

Question: For `COP(=S)(OC)Oc1ccc(Sc2ccc(OP(=S)(OC)OC)cc2)cc1`, which Potency is on record?
Answer: The Potency was “inactive”.

Question: Which Potency does the source give for `NCCc1ccc(O)cc1` here?
Answer: The Potency was “inactive”.

Question: With `CC(C)(O)C(=O)Nc1ccc([N+](=O)[O-])c(C(F)(F)F)c1` as the compound, how does the Potency read?
Answer: The Potency was “inactive”.

Question: `CC(C)(c1ccccc1)c1cc(-n2nc3ccccc3n2)c(O)c(C(C)(C)c2ccccc2)c1` was tested. Which Potency did it give?
Answer: The Potency was “inactive”.

Question: Which Potency does the source give for `CC(C)Nc1nc(Cl)nc(NC(C)C)n1` here?
Answer: Its Potency is “inactive”.

Question: How did the Potency turn out when `Nc1ccc(N=Nc2ccc(-c3ccc(N=Nc4c(S(=O)(=O)O)cc5cc(S(=O)(=O)O)c(N=Nc6ccccc6)c(O)c5c4N)cc3)cc2)c(N)c1` was run?
Answer: The Potency was “inactive”.

Question: `CCc1cnc(C2=NC(C)(C(C)C)C(=O)N2)c(C(=O)O)c1` (stereo not given) was tested. Which Potency did it give?
Answer: Its Potency is “inactive”.

Question: Which Potency does the source give for `O=c1n(Cl)c(=O)n(Cl)c(=O)n1Cl` here?
Answer: Its Potency is “inactive”.

Question: For `Cc1cc(O)ccc1Cl`, which Potency is on record?
Answer: The Potency was “inactive”.

Question: How did the Potency turn out when `c1ccc(Nc2ccc3ccccc3c2)cc1` was run?
Answer: The Potency was “inactive”.

Question: How did the Potency turn out when `c1nc[nH]n1` was run?
Answer: The Potency was “inactive”.

Question: For `CN(C)C(=O)Nc1cccc(C(F)(F)F)c1`, which Potency is on record?
Answer: The Potency was “inactive”.
